Records with an inconclusive call do not appear. Active and inactive are the calls of the source. Unless noted, calls come from the whole dose curve; as a rule, active = well fitted curve in the direction sought with a large enough effect in the repeat runs; inconclusive = weak or mixed curves; inactive = no such curve, though single readings can be large; an effect the other way counts as inactive or inconclusive.
What was measured:
[1] = qHTS assay for small molecule agonists of the p53 signaling pathway (AID 651631; calls by dose curve; note: nearly all actives have a fitted effect of over 15% in size)
Procedure, shortened: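 p53RE-bla HCT-116 cells; compounds 16 h, 37 °C; LiveBLAzer B/G FRET substrate 2 h RT; fluorescence intensity read-out, qHTS format.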

[2] = qHTS assay for small molecule agonists of the p53 signaling pathway - cell viability (AID 651633; calls by dose curve;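 note: p53RE-bla HCT reporter cells with a stable beta-lactamase p53 reporter; series mostly up to about 83 µM; nearly all actives have a fitted effect of over 30% in size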)
Procedure, shortened: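 p53RE-bla cells, seeded at 4,000 per well and rested 5 h at 37 C/5% CO2, received compounds in DMSO for 16 h at 37 C. CellTiter-Glo was then added, and luminescence was read after 30 min at room temperature to gauge cytotoxicity.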

[3] = qHTS assay for small molecule disruptors of the mitochondrial membrane potential - cell viability (AID 720634; calls by dose curve;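 note: human HepG2 liver cancer cells; series mostly up to about 83 µM; nearly all actives have a fitted effect of over 20% in size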)
Procedure, shortened: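 HepG2 cells, 2,000 per well, attached overnight, then treated 1 hr at 37 C, 5% CO2. Viability read as ATP by CellTiter-Glo luminescence after 30 min at room temperature. Read in the same wells as the m-MPI membrane-potential dye assay.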

[4] = qHTS assay for small molecule disruptors of the mitochondrial membrane potential (AID 720635); note: potency is the fitted concentration of half-maximal effect
Procedure, shortened: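 HepG2 cells (2,000/well) attached overnight at 37C, then took compound for 1 hr at 37C, 5% CO2. Mito-MPS dye was added for 30 min; fluorescence was read at 490/535 nm (monomers) and 540/590 nm (aggregates).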

[5] = qHTS assay to test for compound auto fluorescence at 590 nm (red) in HepG2 cells (AID 720674)
Procedure, shortened: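 Compound auto-fluorescence is scored relative to Rose Bengal sodium, measured at 540/590 nm in live HepG2 cultures after 1 hr compound contact (37 C, 5% CO2).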

[6] = qHTS assay to test for compound auto fluorescence at 535 nm (green) in HepG2 cells (AID 720675)
[7] = qHTS assay to test for compound auto fluorescence at 460 nm (blue) in HEK293 cells (AID 720678)
Procedure, shortened: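 HEK293 cells (2,000/well, medium with 10% dialyzed FBS) attached 4-5 hr, then exposed to compound overnight at 37C, 5% CO2. Blue fluorescence read at 405/460 nm, with triamterene as reference fluorophore.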

[8] = qHTS assay to test for compound auto fluorescence at 590 nm (red) in HEK293 cells (AID 720679)
Procedure, shortened: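 HEK293 cells (2,000/well, 10% dialyzed FBS) attached 4-5 hr, then dosed with compound or DMSO and incubated overnight at 37C, 5% CO2. Red fluorescence read at 540/590 nm, Rose Bengal sodium as reference fluorophore.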

[9] = qHTS assay for small molecules that induce genotoxicity in human embryonic kidney cells expressing luciferase-tagged ATAD5 (AID 651632); note: nearly all actives have a fitted effect of over 15% in size
Procedure, shortened: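 HEK293T cells carrying luciferase-tagged ATAD5 were given compound or DMSO vehicle and incubated 16 hr at 37C, 5% CO2. Luciferase activity was read after 30 min at room temperature with Amplite; a rise signals genotoxic stress.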

[10] = qHTS assay for small molecules that induce genotoxicity in human embryonic kidney cells expressing luciferase-tagged ATAD5 - cell viability (AID 651634; calls by dose curve; note: nearly all actives have a fitted effect of over 25% in size)
Procedure, shortened: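 HEK293T cells carrying luciferase-tagged ATAD5, 2,000 cells/well, exposed to compound for 15.5 hr at 37C. Viability read as live-cell protease activity by CellTiter-Fluor fluorescence after 30 min at 37C.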

Measured: Potency

O=C(NCC1CCCCN1)c1cc(OCC(F)(F)F)ccc1OCC(F)(F)F (centres undefined)
not listed: [9] | [10]
inactive: all other assays above

CC(COCC(C)OC(=O)c1ccccc1)OC(=O)c1ccccc1 (centres undefined)
not listed: [1]
inactive: all other assays above

COC(=O)/C=C\C(=O)OC
not listed: [4]
inactive: all other assays above

CCN(CC)CCNC(=O)c1ccc(N)cc1
active: [4] 13.3 µM
not listed: [1]
inactive: all other assays above

Clc1cccc(Cl)c1NC1=NCCN1
not listed: [9]
inactive: all other assays above

O=C1O[C@H]([C@H](O)CO)C(O)=C1O
not listed: [2]
inactive: all other assays above

COc1cc(NC(=O)CC(C)=O)c(OC)cc1Cl
not listed: [1]
inactive: all other assays above

Cc1ncc(CO)c(CO)c1O
not listed: [9]
inactive: all other assays above

NCCNCCNCCN
not listed: [9]
inactive: all other assays above

CC(=O)OC/C=C(\C)CCC=C(C)C
not listed: [4]
inactive: all other assays above

NC1CCCCC1N (centres undefined)
not listed: [3] | [4] | [9]
inactive: all other assays above

CN=C(NC#N)NCCSCc1nc[nH]c1C
not listed: [1] | [2]
inactive: all other assays above

From PubChem BioAssay (Tox21)
